Screens deposited in PubChem by Broad Institute.
A selection follows.
aSyn UTR act: Activators via SNCA 5'UTR binding, MLPCN; alpha-synuclein 5'UTR reporter, activators screen; activity score, % (tested at 7.5 µM), hits read low; 300,000 tested, 7.1% active; AID 1814, 2009; in the data active means activity score below about -60%
Hits are given with their value; n = inactive.

SMILES	aSyn UTR act
COc1ccc(-c2cn3cccnc3n2)cc1NS(=O)(=O)c1ccccc1	-98
Cc1nc2cc(NC(=O)c3ccc(Br)s3)ccc2s1	-83
CC1CCN(C(=O)C2CC(c3ccc(F)cc3)=NO2)CC1 (centres undefined)	-88.3
COc1ccc(Cl)cc1NC(=O)C1Cc2ccccc2CN1S(C)(=O)=O (centres undefined)	n
O=C(NCCc1ccccc1)c1c(O)c2ccccc2[nH]c1=O	-119
Nc1nc(Nc2ccccc2)nc(N2CCCC2)c1[N+](=O)[O-]	-81
C=CCNCCCCOc1ccc(OCc2ccccc2)cc1	-79.8
Cc1ccc(-n2ncc3c(NCc4ccco4)ncnc32)cc1C	-183.0
O=C(Nc1nccs1)c1cc(-c2ccncc2)nc2ccccc12	-67.1
Cc1ccc(NC(=O)OCCNC(=O)OC(C)C)cc1	-73
COc1ncnc2c1oc1ccccc12	-71.0
O=c1c2ccccc2nnn1COc1cccc(Cl)c1	-107
Cc1ncsc1C(=O)Nc1nc2c(s1)CC(C)CC2 (centres undefined)	-126.1
COc1cccc2cc(NC(=O)C3CCCCC3)c(=O)oc12	-162
C=CCN1c2ccccc2[C@]23C[C@@H](C(=O)OC)N(C(=O)c4cc(C)oc4C)C2=NC(C(=O)OC)=C(C(=O)OC)[C@H]13	-61.8
Cc1nn(-c2nnc(NCc3ccccc3)nn2)c(C)c1Br	-85
CSc1ccc2c(c1)N(CCC1CCCCN1C)c1ccccc1S2 (centres undefined)	n
CCN(CC)CCN1C(=O)/C(=C\c2ccc(Cl)c([N+](=O)[O-])c2)SC1=Nc1ccc(OC)cc1	n
O=C(Nc1ccccc1O)c1ccc(NS(=O)(=O)c2cccc3cccnc23)cc1	-605
O=C(CCc1ccccc1)Nc1ccc2c(c1)OCO2	-123
COc1cccc(CNc2cnc3ccccc3c2)c1O	-219
Cc1ccccc1-c1nc(-c2ccc(NC(=O)c3ccc4c(c3)OCO4)cc2)no1	-71
COc1ccc(/C=C/C(=O)NC(=S)N2CCOCC2)cc1	-84
CCOC(=O)c1c(CNc2ccncc2)n(C)c2cc(Br)c(O)cc12	-62
CN(C)c1ccc(C(=S)NC2CCCCC2)cc1	-111.2
SMILES	aSyn UTR act
O=[N+]([O-])c1ccc(N=Nc2c(Cl)cc(O)cc2Cl)cc1	n
CCc1ccc2c(c1)C1(C(=O)N2)N2CCCC2C(C(=O)c2ccc3ccccc3c2)C12C(=O)Nc1ccccc12 (centres undefined)	-127
CCOc1ccc(C(=O)Nc2ccc3nc(N4CCN(CC)CC4)cc(C)c3c2)cc1	n
CCCCCCOc1ccc(/C(N)=N/O)cc1	-173
N#CC1=C(N)OC2=C(CC/C2=C\c2ccccc2)C1c1ccccc1 (centres undefined)	-63
Cc1c(CCC(=O)O)c(=O)oc2cc3oc4c(c3cc12)CCCC4	n
c1ccc(SCc2nc(-c3ccncc3)no2)cc1	-206
Nn1c(SCC(=O)Nc2ccc(F)cc2F)nnc1C1CCCCC1	-64
N#Cc1ccc(C(=O)Nc2nc3ccccc3[nH]2)cc1	-88
C/C(=N\NC(=O)c1nnn(-c2nonc2N)c1CN1CCc2ccccc21)c1ccccc1O	n
COC(=O)c1ccc(C(=O)NC(=S)Nc2nc3c(s2)CCCC3)cc1	-66.1
CC1CCCC(C)N1C(=O)CSc1nnc(-c2cccs2)o1 (centres undefined)	-82
Cc1ccc(-c2nc3nc4ccccc4nc3n2Cc2ccco2)cc1	-124.5
O=C(CN1CCOCC1)N/N=C/C(Br)=C\c1ccccc1	-76
Cc1nc(NC(=O)/C=C/c2ccccc2)sc1C(=O)NCCO	-67
CNC(C)C#Cc1ccc2c(=O)c3c(OC)cccc3oc2c1 (centres undefined)	-66
Clc1ccc(-n2ncc3c(NCc4cccnc4)ncnc32)cc1Cl	-87
COc1cc2cc(-c3ccc(O)cc3O)nc(C)c2cc1OC	-116
O=C(c1ccc2c(c1)OCO2)N1CCN(c2cccc(C(F)(F)F)c2)CC1	-77.3
COc1cccc(Oc2nnnn2-c2ccccc2)c1	-180
CC(Sc1nnc(NC2CCCCC2)s1)C(=O)Nc1ccc2c(c1)C(=O)c1ccccc1C2=O (centres undefined)	-79
Cc1ccccc1Nc1nnc(SCC2CCCCO2)s1 (centres undefined)	-85
COCC(=O)Nc1ccccc1C(=O)Nc1ccc(OC)cc1	-90
Cc1nc(Nc2ccccc2)sc1C	-112
